From PubChem BioAssay (NCI)
About 79,000 compounds went through this panel and 15% of them were active in at least one assay; those are over-represented in the sample as a whole. No stated cut-off is given here; in the data, active means growth inhibition above about 70%; inactive means the rest.

Experiments:
[1] = NCI Yeast Anticancer Drug Screen. Data for the rad50 strain (AID 155);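 further: 0% = growth of vehicle-only cultures of the same strain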; details: S. cerevisiae rad50 strain growth inhibition; at 50.0 µM; hits give high values
Summary of the method: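 Relative growth inhibition (compound vs vehicle) was measured in yeast with a defined repair-gene alteration.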

[2] = NCI Yeast Anticancer Drug Screen. Data for the mec2-1 strain (AID 157); details: S. cerevisiae mec2-1 strain, at 50.0 µM, hits give high values
Summary of the method: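 Vehicle-treated cultures served as reference for growth inhibition of compound-exposed mec2-1 yeast.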

[3] = NCI Yeast Anticancer Drug Screen. Data for the sgs1 mgt1 strain (AID 161);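 further: 0% = growth of cultures given vehicle only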; details: S. cerevisiae sgs1 mgt1 strain, at 50.0 µM, hits give high values
Summary of the method: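 Genetically altered yeast, compound exposure, growth inhibition relative to vehicle.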

[4] = NCI Yeast Anticancer Drug Screen. Data for the cln2 rad14 strain (AID 165);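 further: 0% = growth equal to vehicle treated cultures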; details: S. cerevisiae cln2 rad14 strain, at 50.0 µM, hits give high values
Summary of the method: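 Each compound was tested on cln2 rad14 yeast. Inhibition of growth was calculated against vehicle-exposed controls.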

[5] = NCI Yeast Anticancer Drug Screen. Data for the bub3 strain (AID 167); details: S. cerevisiae bub3 mutant strain, at 50.0 µM, hits give high values
Summary of the method: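 Screening used yeast with an engineered genetic alteration affecting cell cycle control. Compound-exposed cultures were compared with vehicle cultures, and reduced growth was taken as inhibition.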

[6] = NCI Yeast Anticancer Drug Screen. Data for the mlh1 rad18 strain (AID 175); details: S. cerevisiae mlh1 rad18 strain growth inhibition; at 50.0 µM; hits give high values
Summary of the method: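 Vehicle-treated cultures served as the reference for growth inhibition in a yeast strain carrying DNA damage repair alterations exposed to each compound.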

Measured: growth inhibition

Cc1ccc(C(=O)N/N=C/c2ccc(N(C)C)cc2Cl)cc1
inactive: [1] 39.5% | [2] 20.2% | [3] 16.4% | [4] 22.9% | [5] 61% | [6] 21.9%

CC(=Nc1ccccc1)Nc1ccccc1
inactive: [1] -5.45% | [2] 3.3% | [3] 18.1% | [4] -20.6% | [5] 4.7% | [6] 48.1%

CCCN1COC(OCCN(CC)CC)C(C)(C)C1 (stereo unspecified)
inactive: [1] 7.15% | [2] -4.35% | [3] -21.3% | [4] 6.7% | [5] 7.2% | [6] 12.9%

CCCCCCC(C(=O)OCC)(C(=O)OCC)c1ccccc1
inactive: [1] -10.8% | [2] -16.1% | [3] 1.15% | [4] -31.1% | [5] 37.9% | [6] -6.2%

CCc1ccc(N=Nc2c(F)c(F)c(NC(C)=O)c(F)c2F)cc1
inactive: [1] -3.95% | [2] 11.3% | [3] -10.5% | [4] 6.9% | [5] 7.9% | [6] -13.4%

COC1(OC)C=NNc2nccn21
inactive: [1] 2.05% | [2] -2.5% | [3] 3.3% | [4] 19.6% | [5] -5.9% | [6] -5.3%

O=C(O)CCS(=O)(=O)CCC(=O)O
inactive: [1] -8.4% | [2] 0.8% | [3] -21.4% | [4] -30% | [5] 8.6% | [6] 22.8%

NC(CC(=O)Nc1ccc(Cl)cc1)=Nc1ccccc1
inactive: [1] -28.6% | [2] -12.9% | [3] -11.2% | [4] -10.3% | [5] -14.4% | [6] -18.9%

Nc1cccc2c(O)cc(S(=O)(=O)O)cc12
inactive: [1] -1.35% | [2] -19.2% | [3] 7.6% | [4] -10.7% | [5] -0.4% | [6] 21.6%

CCN(CC)C(=O)Oc1cc(C)c([N+](C)(C)C)cc1C(C)C
inactive: [1] 10.1% | [2] 6.7% | [3] 13.2% | [4] 17.8% | [5] 24.6% | [6] -27.7%

N#CC(=NCCO)C1=C(O)c2ccccc2C1=O
inactive: [1] 6.1% | [2] -10.7% | [3] -16.3% | [4] -30.6% | [5] -48% | [6] -12.3%

O=C(OCOC(=O)N1CCOCC1)N1CCOCC1
inactive: [1] 2.3% | [2] -7.25% | [3] 1% | [4] 17.6% | [5] -1.9% | [6] -5.2%

C=C(C)COc1ccc(/C=C/C(=O)OCC)cc1
inactive: [1] 9.8% | [2] -4% | [3] 4.5% | [4] 1.2% | [5] -6.25% | [6] -12.4%

CCCCCCCCCCCCOP(=O)(O)OP(=O)(O)OCC1OC(n2ccc(N)nc2=O)CC1O (stereo unspecified)
inactive: [1] 27.9% | [2] 21.5% | [3] 27.6% | [4] 17.1% | [5] 22.1% | [6] 18.2%

C=CCC1(C)C=C(C)C(=O)C(C)=C1
inactive: [1] -6.05% | [2] -7% | [3] 18.6% | [4] 2.55% | [5] 16.2% | [6] 15.1%

CC1CCC2OC23C(=O)C2OC2C(C(C)(C)O)C13C (stereo unspecified)
inactive: [1] -3.25% | [2] -2.35% | [3] -10.7% | [4] 2.5% | [5] 5.65% | [6] 12.8%

CCCCC(CCCC)NCC(C)OC(=O)c1ccc(N)cc1 (stereo unspecified)
inactive: [1] 20.6% | [2] -2.35% | [3] 0.5% | [4] -26.8% | [5] -6% | [6] 16.3%

S=C(Nc1ccc2c(c1)Cc1ccccc1-2)Nc1ccc2c(c1)Cc1ccccc1-2
inactive: [1] 25.8% | [2] 18.9% | [3] -39.7% | [4] -12.7% | [5] 27% | [6] 31%

CN(C)c1ccc(N=Cc2ccc3c(c2)OCO3)cc1
inactive: [1] -6.65% | [2] 6.3% | [3] -15.3% | [4] -18.1% | [5] -6.1% | [6] -0.05%

OCC(OC/C=C/CCl)c1ccc(Cl)cc1 (stereo unspecified)
inactive: [1] -6.75% | [2] 8.7% | [3] 0.2% | [4] -0.15% | [5] -9.5% | [6] -15.9%

CSc1c(C#N)c(N)nc2c(N=Nc3ccc(Cl)cc3)c(N)nn12
inactive: [1] 8.75% | [2] 3.65% | [3] -9.1% | [4] -4.65% | [5] -6.5% | [6] -58%

Cc1ccc([N+](=O)[O-])cc1NC(=O)NCCO
inactive: [1] 1.15% | [2] 1.6% | [3] -6.3% | [4] -71% | [5] 1% | [6] -1.75%

O=C(O)c1cc(S(=O)(=O)O)ccc1O
inactive: [1] 9.7% | [2] 18% | [3] -9.9% | [4] -29.9% | [5] -16.7% | [6] -13.2%

N#Cc1c(/C=C/c2ccccc2)c2c([nH]c1=S)CCCCC2
inactive: [1] 0.35% | [2] -17.5% | [3] 16.1% | [4] 26.8% | [5] 16.9% | [6] 19.1%

C[N+]1(C)CCC2=CC(=O)CC(c3ccccc3)C2C1 (stereo unspecified)
inactive: [1] 11.7% | [2] -0.6% | [3] 12.6% | [4] 20.8% | [5] -3.3% | [6] -12%

CCSc1nnc(-c2ccccc2)nc1Cc1ccc(OC)cc1
inactive: [1] -38.2% | [2] -13.2% | [3] -62.7% | [4] -12.8% | [5] -30.5% | [6] -39.5%

COc1ccc(C#CCC(OC2OC(CO)C(O)C(O)C2O)C(O)c2ccc(OC)c(OC)c2)cc1OC (stereo unspecified)
inactive: [1] -0.15% | [2] -7.55% | [3] -6.95% | [4] 12% | [5] -17.2% | [6] -15.9%

CSc1[nH]c2ncnc(Cl)c2c1C#N
inactive: [1] 23.6% | [2] 10.3% | [3] 15.9% | [4] -21.8% | [5] -27.3% | [6] 21.7%

CCOC(=N)CC(=O)Nc1ccccc1CC
inactive: [1] 17.8% | [2] -0.05% | [3] 11.6% | [4] 4.05% | [5] 12.1% | [6] 20.9%

COC(OC)C1(CCc2ccccc2)NC(=O)N(C)C1=O (stereo unspecified)
inactive: [1] -17.4% | [2] 2.2% | [3] 5.6% | [4] -19.9% | [5] 25.6% | [6] -0.65%

CNC(=O)OCC1=CC(=O)C=C(OC)C1=O
inactive: [1] 7.3% | [2] -14.9% | [3] 18.4% | [4] 14.4% | [5] 2.45% | [6] 9%

COc1cc(O)c(C(C)=O)c2c1C=CC(C)(C)O2
inactive: [1] -4.95% | [2] -47.1% | [3] -19.9% | [4] -16.8% | [5] -13.8% | [6] -14.7%

O=C(O)/C=C(/CC(=O)O)c1ccc(O)cc1
inactive: [1] -14.9% | [2] -21.7% | [3] -9.9% | [4] -4.55% | [5] -18.6% | [6] -14.3%

c1coc(C2OCCO2)c1
inactive: [1] -24.1% | [2] -31.6% | [3] -26.6% | [4] 6.75% | [5] -21.8% | [6] -3.1%

Cc1ccc(CCOS(=O)(=O)c2ccc(C)cc2)cc1
inactive: [1] 13.5% | [2] -26.5% | [3] -1.3% | [4] 10.2% | [5] 28% | [6] 10.7%

O=C(O)c1cnc2cc3c(cc2c1Nc1cccc(Cl)c1)OCO3
inactive: [1] -2.25% | [2] -4.05% | [3] 4.45% | [4] -27.5% | [5] -8.6% | [6] -12.6%

CC(C)CCOC(=O)CC(CC(=O)OCCC(C)C)C(=O)OCCC(C)C
inactive: [1] 20.9% | [2] -14.5% | [3] 6.35% | [4] 5.9% | [5] -18.1% | [6] 8.15%

CCCCCCCCCCCCCCCCSc1ccc(Br)cc1
inactive: [1] 45% | [2] 7% | [3] 23.9% | [4] 1.8% | [5] 2.2% | [6] 21%

COC(=O)C(=O)CC(=O)CCn1ncc(Cl)c(Cl)c1=O
inactive: [1] -14.3% | [2] -25.4% | [3] -1.3% | [4] 6.45% | [5] -13.6% | [6] -17.7%

CC(C)(C)c1cc(Nc2c([N+](=O)[O-])cc([N+](=O)[O-])cc2[N+](=O)[O-])cc(C(C)(C)C)c1O
inactive: [1] -17.7% | [2] 10.4% | [3] 2.65% | [4] 20.4% | [5] -5.4% | [6] 0.45%

CCC(C)C(NS(=O)(=O)Cc1ccccc1)C(=O)O (stereo unspecified)
inactive: [1] -3.85% | [2] 16.4% | [3] 3.05% | [4] 10.9% | [5] -10.3% | [6] 6.8%
